Experimental data taken from PubChem BioAssay (NCI).
Where “and” joins values, the source holds several entries; their conditions need not be identical. Identical values can stand only once. The panel holds about 83,000 compounds, 20% with a hit somewhere; the sample as a whole holds those more often.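 Each cell line was grown in a 96-well plate and treated with one concentration of compound for 48 hours. Values below 10 were considered active.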 Calls of active or inactive are those of the source.

What follows are compounds tested on MDA-MB-468 breast (assay: NCI-60 one-dose screen, 48 h (100 = growth as untreated, 0 = no growth, -100 = all killed)). Conditions: 10 µM unless noted.
CCn1c2ccccc2c2cc(C(=O)c3ccc(C)c4ccccc34)ccc21 was tested, and the growth was 25.4% (inactive).
For C[CH2][Pb]([CH2]C)([CH2]C)[O]C(=O)COC, the growth was -49.3% (active).
For COc1ccc(/C=C\c2cc(OC)c(OC)c(OC)c2)cc1NC(=O)/C=C/c1cc(OC)c(OC)c(OC)c1, the growth was 16.5% (inactive).
C[CH2][Sn]([CH2]C)([CH2]C)[NH]S(=O)(=O)c1ccc(C)cc1 was tested, and the growth was 114% (inactive).
CC(C)OC(=S)[S-].[Au+].c1ccc([PH+](c2ccccc2)c2ccccc2)cc1 was tested, and the growth was -32.3% (active).
With Cc1nc2ccccc2c(=O)n1-c1ccccc1F the growth was 105% (inactive).
With C#C[C@]1(OC(=O)CCCCCC)CC[C@H]2[C@@H]3CCC4=CC(=O)CC[C@@H]4[C@H]3CC[C@@]21C the growth was 39.6% (inactive).
For [Cl][Hg][c]1ccc(Cl)s1, the growth was -61% (active).
CC(C)[C@@H]1NC(=O)[C@]2(C)CSC(=N2)c2csc(n2)CNC(=O)C[C@@H](/C=C/CCS)OC1=O was tested, and the growth was 30% (inactive).
In the case of O=C(O)CNC(=O)c1ccccc1, the growth is reported as 122% (inactive).
With Cc1c(NS(=O)(=O)c2ccccc2)ccc([N+](=O)[O-])c1Cl the growth was 34.5% (inactive).
For O=C(CCCC1CCCCC1)OCC(Cl)(Cl)Cl, the growth was 113% (inactive).
With CCOC(=O)CCC(NC(=O)C(Cc1ccc(N(CCCl)CCCl)cc1)NC=O)C(=O)OCC (stereo not given) the growth was -89.3% (active).
CC12CC[C@H](O)C=C1/C(=N/O)CC1C2CCC2(C)C1CC[C@@H]2O (stereo not given in full) was tested, and the growth was 100% (inactive).
In the case of CCCCCCCCCCOc1ccc(C(=O)Oc2ccc(CSP3(=O)OCC4OC(n5ccc(=O)[nH]c5=O)C(F)C4OP(=O)(O)OCC4OC(n5cnc6c(N)ncnc65)C(F)C4O3)cc2)cc1 (stereo not given), the growth is reported as 115% (inactive).
For C[C@]12CC[C@H]3[C@@H](C[C@@H]4N=C(c5ccc(O)cc5)S[C@@]45C[C@H](O)CC[C@]35C)[C@@H]1CC[C@@H]2O, the growth was 81% (inactive).
COC(=O)N[C@H]1CCc2c(Br)c(OC)c(OC)c(OC)c2-c2ccc(SC)c(=O)cc21 was tested, and the growth was -23.7% (active).
Oc1ccc(O)c2c1C1(Cl)C(Cl)=C(Cl)C2(Cl)C1(Cl)Cl was tested, and the growth was 4.54% (active).
Cc1cc(NC(=O)NCc2ccc(N3C(N)=NC(N)=NC3(C)C)cc2)ccc1S(=O)(=O)F was tested, and the growth was 63.3% (inactive).
With O=Cc1cn(Cc2ccc(Cl)cc2)c2ccccc12 the growth was -45% (active).
N#CC(N)c1ccccc1 (stereo not given) was tested, and the growth was 98.9% (inactive).
For CCC(CC)(c1ccccc1)C(OC(N)=O)c1ccccc1 (stereo not given), the growth was 75.8% (inactive).
In the case of CCOC(=O)[C@@H](C)C[C@H](Cc1ccccc1)NC(=O)c1csc([C@@H](C[C@H](C(C)C)N(C)C(=O)[C@@H](NC(=O)[C@H]2CCCCN2C)C(C)(C)C)OC(C)=O)n1, the growth is reported as 10.7% (inactive).
In the case of C[C@]12C[C@H](c3ccoc3)OC(=O)[C@H]1CC[C@@]1(C)[C@@H]2[C@H]2C=C[C@]1(O)C(=O)O2, the growth is reported as 105% (inactive).
In the case of CC1(C)C2CCC1(CS(=O)(=O)O)C(=O)C2 (stereo not given), the growth is reported as 123% (inactive).
With Nc1cccnc1 the growth was 130% (inactive).
C[C@]12C[C@@H](CO)[C@H](O)C[C@@H]1CC[C@@H]1[C@@H]2CC[C@]2(C)[C@@H](O)CC[C@@H]12 was tested, and the growth was 106% (inactive).
In the case of O=C=Nc1ccc(Br)cc1, the growth is reported as 83.1% (inactive).
COc1ccc(Nc2ccnc3cc(Cl)ccc23)cc1CN(CCCl)CCCl was tested, and the growth was -58.6% (active).
CC(=O)O[C@@H]1C[C@H]2O[C@@H]3C=C(C)CC[C@]3(C)[C@]1(C)[C@]21CO1 was tested, and the growth was 39.3% (inactive).
For CCCCOC(N)=O, the growth was 101% (inactive).
With CCOC(=O)[C@@H](C)C[C@H](Cc1ccccc1)NC(=O)c1csc([C@@H](C[C@H](C(C)C)N(C)C(=O)[C@@H](NC(=O)[C@H]2C[C@H](O)CCN2C)C(C)C)OC(C)=O)n1 the growth was 21.8% (inactive).
In the case of O=c1cc[nH]c(=O)o1, the growth is reported as 105% (inactive).
COC12CC3(C)C(C4=CC(=O)OC4)CCC3(O)C3CCC4=CC(=O)CCC4(CO1)C32 (stereo not given) was tested, and the growth was 101% (inactive).
For COc1cccc(/C=C/[N+](=O)[O-])c1, the growth was 25.8% (inactive).
For C[C@]12CCC(=O)C[C@@H]1CC[C@@H]1[C@@H]2CC[C@]2(C)[C@@H](OC(=O)N(CCCl)N=O)CC[C@@H]12, the growth was -45.8% (active).
C[C@]12CC[C@H]3[C@@H](CC=C4c5nc(N)sc5CC[C@@]43C)[C@@H]1CC[C@@H]2O was tested, and the growth was 91.2% (inactive).
Nc1ccc(Cl)cc1 was tested, and the growth was 97% (inactive).
For CC(=O)C1CCC2C3CC=C4CC(OC(=O)Cc5ccc(N(CCCl)CCCl)cc5)CCC4(C)C3CCC12C (stereo not given), the growth was 94.7% (inactive).
In the case of COc1cccc2c1cc([N+](=O)[O-])c1c(C(=O)O)cc3c(c12)OCO3, the growth is reported as -46.6% (active) and 100% (inactive).
